{"source": "the antibiotic and cytotoxicity screens of Wong et al. (2023)", "note": "Screen size: about 39,000 compounds; about 1,500 (3.8%) were called active. The sample holds actives, similar compounds and a random draw of the others, so the mix is not that of the screen.", "data": [{"tested_on": "HSkMC (human skeletal muscle cells)", "experiment": "cytotoxicity call (relative viability < 0.9)", "details": "10 µM", "values": [{"smiles": "O=C(C[C@@H]1C[C@H]2c3cc(NC(=O)c4ccc5c(c4)OCO5)ccc3O[C@H]2[C@H](CO)O1)NCc1ccc(Oc2ccccc2)cc1", "cytotoxicity call": "inactive"}, {"smiles": "COc1ccc(S(=O)(=O)Nc2ccc3c(c2)CC(=O)N([C@H](C)CO)C[C@@H](C)[C@H](CN(C)Cc2ccncc2)O3)cc1", "cytotoxicity call": "inactive"}, {"smiles": "CCS(=O)(=O)CCn1c([N+](=O)[O-])cnc1C", "cytotoxicity call": "inactive"}, {"smiles": "C[C@@H]1CCCCO[C@@H](CN(C)Cc2ccc(Cl)c(Cl)c2)[C@@H](C)CN([C@@H](C)CO)C(=O)c2cc(NS(=O)(=O)c3cn(C)cn3)ccc2O1", "cytotoxicity call": "inactive"}, {"smiles": "C[C@H](CO)N1C[C@H](C)[C@H](CN(C)Cc2ccc(Cl)c(Cl)c2)Oc2ccc(NC(=O)Cc3ccccc3)cc2CC1=O", "cytotoxicity call": "inactive"}, {"smiles": "COc1ccccc1C(=O)Nc1ccc2c(c1)C(=O)N(C)[C@@H]1CC[C@H](CC(=O)NCc3ccc(Cl)c(Cl)c3)O[C@@H]1CO2", "cytotoxicity call": "inactive"}, {"smiles": "COc1ccc(NC(=O)N(C)C[C@H]2OCCCC[C@H](C)Oc3ccc(NC(=O)Nc4ccc5c(c4)OCO5)cc3C(=O)N([C@@H](C)CO)C[C@@H]2C)cc1", "cytotoxicity call": "inactive"}, {"smiles": "C[C@H](CO)N1C[C@H](C)[C@H](CN(C)Cc2ccc(Oc3ccccc3)cc2)Oc2ccc(NC(=O)Nc3ccc(F)cc3)cc2C1=O", "cytotoxicity call": "active"}, {"smiles": "C[C@@H]1CN([C@H](C)CO)C(=O)Cc2cc(NS(=O)(=O)c3cn(C)cn3)ccc2O[C@@H]1CN(C)C(=O)Nc1ccc(F)cc1", "cytotoxicity call": "inactive"}, {"smiles": "C[C@@H]1CN([C@H](C)CO)C(=O)c2cc(NC(=O)Nc3ccc(F)cc3)ccc2O[C@H]1CN(C)C(=O)Nc1cccc2ccccc12", "cytotoxicity call": "inactive"}, {"smiles": "CO[C@@H]1CN(C)C(=O)c2cc(NS(=O)(=O)CC(F)(F)F)ccc2OC[C@H](C)N(C(=O)NC(C)C)C[C@H]1C", "cytotoxicity call": "inactive"}, {"smiles": "C[C@@H]1CCCCO[C@H](CN(C)S(=O)(=O)c2ccc(Cl)cc2)[C@@H](C)CN([C@H](C)CO)C(=O)c2cc(NC(=O)Nc3ccc4c(c3)OCO4)ccc2O1", "cytotoxicity call": "inactive"}, {"smiles": "COc1ccc(S(=O)(=O)N(C)C[C@@H]2Oc3ccc(NS(C)(=O)=O)cc3CC(=O)N([C@@H](C)CO)C[C@H]2C)cc1", "cytotoxicity call": "inactive"}, {"smiles": "N/C(=N/O)c1cnc2n(c1=O)CCS2", "cytotoxicity call": "inactive"}, {"smiles": "C[C@H](CO)N1C[C@H](C)[C@H](CN(C)Cc2ccc(C(F)(F)F)cc2)OCCCC[C@H](C)Oc2ccc(NC(=O)Nc3ccc4c(c3)OCO4)cc2C1=O", "cytotoxicity call": "inactive"}, {"smiles": "C[C@@H]1CN([C@H](C)CO)C(=O)Cc2cc(NC(=O)CCCCCC(=O)Nc3ccccc3N)ccc2O[C@H]1CN(C)Cc1ccc(C(F)(F)F)cc1", "cytotoxicity call": "inactive"}, {"smiles": "C[C@@H]1CN([C@H](C)CO)C(=O)c2c(c3ccccc3n2C)-c2ccccc2CO[C@@H]1CN(C)Cc1ccccc1C(F)(F)F", "cytotoxicity call": "active"}, {"smiles": "COC(=O)C1=CC(CCCO)=C[C@@H](c2cccs2)N(Cc2cccc(OC(F)(F)F)c2)C=C1C(=O)OC", "cytotoxicity call": "inactive"}, {"smiles": "CC[C@@H]1OC(=O)[C@H](C)[C@@H](O[C@H]2C[C@@](C)(OC)[C@@H](O)[C@H](C)O2)[C@H](C)[C@@H](O[C@@H]2O[C@H](C)C[C@H](N(C)C)[C@H]2O)[C@](C)(O)C[C@@H](C)/C(=N\\OCOCCOC)[C@H](C)[C@@H](O)[C@]1(C)O", "cytotoxicity call": "inactive"}, {"smiles": "C[C@@H]1CN([C@H](C)CO)C(=O)c2cc(NC(=O)Cc3ccccc3)ccc2O[C@@H]1CN(C)C(=O)Nc1ccc(C(F)(F)F)cc1", "cytotoxicity call": "inactive"}, {"smiles": "Cc1noc(C)c1S(=O)(=O)N(C)C[C@@H]1Oc2ccc(NC(=O)Cc3cn(C)c4ccccc34)cc2CC(=O)N([C@@H](C)CO)C[C@H]1C", "cytotoxicity call": "inactive"}, {"smiles": "C[C@@H]1CCCCO[C@H](CN(C)Cc2ccc(Cl)c(Cl)c2)[C@@H](C)CN([C@H](C)CO)C(=O)c2cc(NS(=O)(=O)c3ccc(F)cc3)ccc2O1", "cytotoxicity call": "inactive"}, {"smiles": "C[C@@H]1CCCCO[C@@H](CN(C)S(=O)(=O)c2ccc(Cl)cc2)[C@@H](C)CN([C@@H](C)CO)C(=O)c2cc(NS(=O)(=O)c3ccc(F)cc3)ccc2O1", "cytotoxicity call": "inactive"}, {"smiles": "COc1ccc(NC(=O)N(C)C[C@H]2Oc3ccc(NS(=O)(=O)c4c(C)noc4C)cc3CC(=O)N([C@H](C)CO)C[C@H]2C)cc1", "cytotoxicity call": "inactive"}, {"smiles": "COc1ccc(S(=O)(=O)N(C)C[C@H]2OCCCC[C@H](C)Oc3ccc(NS(=O)(=O)c4cn(C)cn4)cc3C(=O)N([C@@H](C)CO)C[C@H]2C)cc1", "cytotoxicity call": "active"}, {"smiles": "C[C@@H]1CCCCO[C@H](CN(C)Cc2ccc(C(F)(F)F)cc2)[C@H](C)CN([C@@H](C)CO)C(=O)c2cc(NS(=O)(=O)c3ccccc3)ccc2O1", "cytotoxicity call": "inactive"}, {"smiles": "C[C@@H]1CCCCO[C@@H](CN(C)C(=O)CCC(F)(F)F)[C@@H](C)CN([C@@H](C)CO)C(=O)c2cc(NC(=O)Cc3ccccc3)ccc2O1", "cytotoxicity call": "inactive"}, {"smiles": "C[C@@H]1CN([C@H](C)CO)C(=O)Cc2cc(NS(=O)(=O)c3ccc(Cl)cc3)ccc2O[C@H]1CN(C)C(=O)Nc1cccc2ccccc12", "cytotoxicity call": "inactive"}, {"smiles": "CC(C)(O)c1ccccc1CC[C@@H](SCC1(CC(=O)O)CC1)c1cccc(/C=C/c2ccc3ccc(Cl)cc3n2)c1", "cytotoxicity call": "active"}, {"smiles": "Cc1noc(C)c1S(=O)(=O)N(C)C[C@@H]1Oc2ccc(NC(=O)Cc3cn(C)c4ccccc34)cc2CC(=O)N([C@@H](C)CO)C[C@@H]1C", "cytotoxicity call": "active"}, {"smiles": "COc1cc(Nc2c(C#N)cnc3cc(OCCCN4CCN(C)CC4)c(OC)cc23)c(Cl)cc1Cl", "cytotoxicity call": "inactive"}, {"smiles": "O=C(C[C@@H]1C[C@H]2c3cc(NC(=O)NC4CCCC4)ccc3O[C@H]2[C@H](CO)O1)NCc1ccc2c(c1)OCO2", "cytotoxicity call": "inactive"}, {"smiles": "Nc1ccn([C@@H]2O[C@H](CO)[C@@H](O)[C@H]2O)c(=O)n1", "cytotoxicity call": "inactive"}, {"smiles": "C[C@@H]1CN([C@@H](C)CO)C(=O)Cc2cc(NS(C)(=O)=O)ccc2O[C@H]1CN(C)Cc1ccc(C(F)(F)F)cc1", "cytotoxicity call": "inactive"}, {"smiles": "C[C@H]1CN([C@@H](C)CO)C(=O)c2cc(NC(=O)Nc3ccc(F)cc3)ccc2O[C@@H]1CN(C)Cc1ccc(Oc2ccccc2)cc1", "cytotoxicity call": "inactive"}, {"smiles": "C[C@@H]1CCCCO[C@H](CN(C)Cc2ccc3c(c2)OCO3)[C@H](C)CN([C@H](C)CO)C(=O)c2cc(NC(=O)Nc3ccccc3)ccc2O1", "cytotoxicity call": "inactive"}, {"smiles": "CN(C)C(=O)c1cccc(-c2cccc(-c3nc(C(=O)NC4CCCCC4)cc4c3[C@H](CCO)N([S@@](=O)C(C)(C)C)C4)c2)c1", "cytotoxicity call": "inactive"}, {"smiles": "COc1ccc(-c2ccccn2)cc1", "cytotoxicity call": "inactive"}, {"smiles": "O=C(N[C@H](NC(=S)Nc1ccc(F)c([N+](=O)[O-])c1)C(Cl)(Cl)Cl)C(c1ccccc1)c1ccccc1", "cytotoxicity call": "active"}, {"smiles": "O=C(C[C@H]1CC[C@H]2[C@@H](COC[C@H](O)CN2S(=O)(=O)c2ccccc2)O1)NCCN1CCCCC1", "cytotoxicity call": "inactive"}, {"smiles": "C[C@@H]1CN([C@H](C)CO)C(=O)c2cc(NC(=O)Cc3ccccc3)ccc2O[C@H]1CN(C)Cc1ccc(Oc2ccccc2)cc1", "cytotoxicity call": "inactive"}, {"smiles": "C[C@@H]1CN([C@@H](C)CO)C(=O)c2cc(NS(C)(=O)=O)ccc2O[C@@H]1CN(C)Cc1ccc(C(=O)Nc2ccccc2N)cc1", "cytotoxicity call": "inactive"}, {"smiles": "O=c1n(-c2ccc(F)cc2)nc2n1CCCN2", "cytotoxicity call": "inactive"}, {"smiles": "C[C@@H]1CCCCO[C@@H](CN(C)Cc2ccc(Cl)c(Cl)c2)[C@H](C)CN([C@@H](C)CO)C(=O)c2cc(NC(=O)Nc3ccc4c(c3)OCO4)ccc2O1", "cytotoxicity call": "inactive"}, {"smiles": "C[C@H](CO)N1C[C@H](C)[C@H](CN(C)C(=O)Nc2cccc(Cl)c2Cl)OCc2ccccc2-c2c(n(C)c3ccccc23)C1=O", "cytotoxicity call": "inactive"}, {"smiles": "CC(C)NC(=O)Nc1cccc2c1O[C@@H](CN(C)S(=O)(=O)c1ccccc1)[C@H](C)CN([C@H](C)CO)C2=O", "cytotoxicity call": "inactive"}, {"smiles": "COc1ccccc1C#Cc1ccc2c(c1)O[C@@H](CN(C)Cc1cncnc1)[C@H](C)CN([C@H](C)CO)S2(=O)=O", "cytotoxicity call": "active"}, {"smiles": "COCC#Cc1cnc2c(c1)C(=O)N([C@@H](C)CO)C[C@@H](C)[C@@H](CN(C)S(=O)(=O)c1cn(C)cn1)O2", "cytotoxicity call": "inactive"}, {"smiles": "C[C@H](CO)N1C[C@H](C)[C@@H](CN(C)Cc2ccc(C(=O)Nc3ccccc3N)cc2)Oc2ccc(NC(=O)Nc3ccc(C(F)(F)F)cc3)cc2C1=O", "cytotoxicity call": "inactive"}, {"smiles": "C[C@@H]1CN([C@@H](C)CO)C(=O)Cc2cc(NC(=O)Nc3ccc(C(F)(F)F)cc3)ccc2O[C@H]1CN(C)Cc1ccc(C(F)(F)F)cc1", "cytotoxicity call": "active"}, {"smiles": "C[C@@H]1CN([C@@H](C)CO)C(=O)c2cc(NC(=O)Nc3ccc(C(F)(F)F)cc3)ccc2O[C@@H](C)CCCCO[C@H]1CN(C)CC1CCCCC1", "cytotoxicity call": "inactive"}, {"smiles": "COc1cc(O)c2c(=O)cc(C)oc2c1CC=C(C)C", "cytotoxicity call": "inactive"}, {"smiles": "COCC(=O)Nc1ccc2c(c1)C(=O)N(C)C[C@H](OC)[C@@H](C)CN(Cc1ccccc1OC)[C@H](C)CO2", "cytotoxicity call": "inactive"}, {"smiles": "Cc1noc(C)c1NC(=O)N(C)C[C@@H]1OCCCC[C@@H](C)Oc2ccc(NS(=O)(=O)c3ccc(Cl)cc3)cc2C(=O)N([C@H](C)CO)C[C@@H]1C", "cytotoxicity call": "inactive"}, {"smiles": "O=C(NCC(F)(F)F)c1cc2c(c(-c3cccc(-c4ccccc4F)c3)n1)[C@@H](CCO)N(C(=O)CC1CC1)C2", "cytotoxicity call": "active"}, {"smiles": "C[C@H]1CN([C@@H](C)CO)C(=O)c2cc(Br)cnc2O[C@@H]1CN(C)Cc1cccc(C(=O)O)c1", "cytotoxicity call": "inactive"}, {"smiles": "Cc1ccccc1-c1ccc2c(c1)O[C@@H](CN(C)C(=O)Nc1ccc(C(F)(F)F)cc1)[C@H](C)CN([C@H](C)CO)S2(=O)=O", "cytotoxicity call": "inactive"}, {"smiles": "CCNC(=O)C[C@H]1CC[C@H](NC(=O)C2CCOCC2)[C@@H](CO)O1", "cytotoxicity call": "inactive"}, {"smiles": "C[C@@H]1CN([C@@H](C)CO)C(=O)Cc2cc(NS(=O)(=O)c3ccc(Cl)cc3)ccc2O[C@@H]1CN(C)Cc1ccc(-c2ccccc2)cc1", "cytotoxicity call": "inactive"}, {"smiles": "O=C1O[C@H](c2ccccc2)[C@H](c2ccccc2)N2[C@H]1[C@@H](C(=O)NC[C@@H](O)c1ccccc1)[C@]1(C(=O)Nc3ccc(C#CC4=CCCCC4)cc31)[C@H]2c1ccccc1OCCO", "cytotoxicity call": "active"}, {"smiles": "C[C@@H]1CN([C@@H](C)CO)C(=O)c2cc(NC(=O)Nc3ccc(C(F)(F)F)cc3)ccc2O[C@@H](C)CCCCO[C@@H]1CN(C)Cc1ccc2c(c1)OCO2", "cytotoxicity call": "inactive"}, {"smiles": "C[C@@H]1CN([C@@H](C)CO)C(=O)c2cccc(NC(=O)NC3CCCCC3)c2O[C@H]1CN(C)Cc1ccc(Cl)c(Cl)c1", "cytotoxicity call": "inactive"}, {"smiles": "C[C@@H]1CN([C@@H](C)CO)C(=O)c2cc(NC(=O)C3CCCCC3)ccc2O[C@@H](C)CCCCO[C@H]1CN(C)C(=O)Nc1ccccc1", "cytotoxicity call": "inactive"}, {"smiles": "C[C@H](CO)N1C[C@H](C)[C@H](CN(C)C(=O)Nc2ccc(C(F)(F)F)cc2)Oc2ccc(NC(=O)Nc3ccc(F)cc3)cc2C1=O", "cytotoxicity call": "active"}, {"smiles": "C[C@@H]1CN([C@@H](C)CO)C(=O)c2cc(NC(=O)Cc3ccccc3)ccc2O[C@H]1CN(C)Cc1ccc(Oc2ccccc2)cc1", "cytotoxicity call": "inactive"}, {"smiles": "Cc1noc(C)c1NC(=O)N(C)C[C@H]1Oc2c(NC(=O)NC(C)C)cccc2C(=O)N([C@H](C)CO)C[C@H]1C", "cytotoxicity call": "inactive"}]}]}
